Assay results published in PubChem BioAssay (NCATS).
Inconclusive results are not listed. Where a call stands in place of a potency, no number is given. Activity calls are given as the source filed them. The call rests on the fitted dose curve; in most records, active means well fitted inhibition curve with a large enough effect; inconclusive means small, poorly fitted or top-dose-only effect; inactive means flat fitted curve, though single readings scatter.

System: Zika virus NS2B-NS3 protease
Assay: Primary screen GU AMC qHTS for Zika virus inhibitors (AID 1347154); further: nearly all actives have a fitted effect of over 70% in size
Details: Zika NS2B-NS3 unlinked protease, AMC fluorogenic substrate; series mostly up to 54.1 µM
Summary of the method: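 Unlinked Zika NS2B hydrophilic domain/NS3 protease domain noncovalent complex (25 nM final) in 10 mM Tris-HCl pH 8.0, 0.01% Tween 20, with AMC peptide substrate. Fluorescence (ex 340, em 450 nm) change over 15 min, room temperature; percent inhibition fitted to 4-parameter Hill equation.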

Structure (SMILES) | Potency
O=C(CN1C(=O)C2(CCCC2)NC[C@H]1c1cc(F)cc(F)c1)Nc1ccc2c(c1)C[C@@]1(C2)C(=O)Nc2ncccc21 | inactive
CCCCCN=C(N)NN=Cc1c[nH]c2ccc(OC)cc12 | inactive
O=C(C[C@@H]1CC=CCCC(=O)O[C@H](c2ccccc2)CNC1=O)NCc1ccc(Cl)cc1 | inactive
O=C(O)C(=O)Nc1cccc(C2=NN=N[N]2)c1 | inactive
O=C(Nc1cccc(Nc2ncc(Br)c(NCCc3cnc[nH]3)n2)c1)N1CCCC1 | inactive
Cc1cc(-c2nnc3n2CCCCC3)c(C)n1-c1ccccc1 | inactive
C#Cc1cccc(Nc2ncnc3cc(OCCOC)c(OCCO)cc23)c1 | inactive
